Source: PubChem BioAssay

Assay: 384-well plate pilot, post-Golgi transport modulator project, inhibition of yeast transport mutant growth (AID 636)
Conditions: absorbance 615 nm, about 18 h, hits give high values; in the data active means inhibition above about 31%; inactive means the rest

inhibition, inactive:
CCCCN=CC1=C(O)C(C(=O)OC)C(C)(C)CC1=O (stereo not given) 1.03%, Cc1ccc(C)c(C(=O)CC2(O)C(=O)N(C)c3ccccc32)c1 (stereo not given) -4.68%, CC(=O)C1=C(C)Nc2ncnn2C1c1cccc(OCc2ccccc2)c1 (stereo not given) -4%, Cc1ccc(C(=O)CC2(O)C(=O)N(C)c3ccc(Br)cc32)c(C)c1 (stereo not given) -4.13%, Fc1cccc(Nc2ncnc3c2cnn3-c2ccccc2)c1 2.4%, COc1ccc(NC(=O)NCCN2C(=O)C3C4C=CC(C4)C3C2=O)cc1 (stereo not given) -1.33%, Cc1ccc(C)c(NC(=O)CSc2nnc(-c3ccccc3)o2)c1 -6.4%, O=C(NCCCN1CCOCC1)c1cc(-c2ccc(O)cc2)on1 -6.4%, CCOC(=O)c1ccc(NC(=O)Cn2cc3c(n2)CCC(C)C3)cc1 (stereo not given) -2.8%, N#C/C(C(=O)N1CCOCC1)=C1/SC=C(c2ccccc2)N1c1ccccc1 -7.57%, COc1ccc(C(=O)c2coc3ccc(O)c(CN4CCCCC4)c23)cc1 -3.07%, CCn1c(C(=O)N2CCC(C(=O)N3CCN(c4ccccn4)CC3)CC2)cc2sccc21 -2.8%, CCOC(=O)N1CCN(Cc2nc3c(c(=O)n(C)c(=O)n3C)n2Cc2ccccc2)CC1 -2.13%, CN1CCN(C(=O)c2ccc(CS(=O)(=O)c3c(Cl)cccc3Cl)o2)CC1 -2%, CN(C)CCCN1C(=O)c2oc3ccc(Cl)cc3c(=O)c2C1c1cccnc1 (stereo not given) -2.93%, O=C(CSc1nnc2ccccn12)c1ccccc1 -4.27%, Cc1ccccc1Cn1ccc(NC(=O)c2onc(C)c2Cl)n1 -4%, CN(CCCNC(=O)c1cn(C)c2ccc(S(=O)(=O)N(C)C)cc2c1=O)c1ccccc1 0.38%, NC(=O)CN1C(=O)C(O)(CC(=O)c2ccccc2O)c2ccccc21 (stereo not given) -2.67%, CC(C)CCN(C)C1CCN(S(=O)(=O)c2ccc(F)cc2)CC1 -1.87%, COc1ccc(C(C)N2CC34C=CC(O3)C(C(=O)OCC(C)C)C4C2=O)cc1 (stereo not given) -4.27%, COc1ccc(Cl)cc1S(=O)(=O)N1CCN(c2ccc(F)cc2)CC1 4.23%, Cc1sc2nc(SCC(=O)NCCO)n(C)c(=O)c2c1C 0.77%, CC(=O)NCCc1nc2ccccc2[nH]1 -5.2%, CCN1C(=O)c2cccc3c(NC(=O)c4ccc(S(=O)(=O)N(C)C)cc4)ccc1c23 1.79%, Cc1nc2ccccc2c2oc(C(=O)N3CCN(C(=O)c4ccco4)CC3)cc12 -2.69%, c1ccc(Cn2nnc3c(N4CCCCCC4)ncnc32)cc1 -5.87%, COC(=O)c1cn(C(=O)c2ccc(Br)o2)c2ccccc12 1.03%, CS(=O)(=O)Nc1ccccc1C(=O)O -2.34%, Cn1cccc1Cc1nnc(SCC(=O)NCC2CCCO2)n1-c1ccc(F)cc1 (stereo not given) -4.93%, Cc1ccc(Cn2c(=O)c3ccccc3n3c(CCC(=O)O)nnc23)cc1 -5.07%, COc1ccc(OCCSc2nc3ccccc3n2CC(=O)O)cc1 -3.21%, CCCCSc1nc2c(cnn2-c2ccc(F)cc2)c(=O)[nH]1 -0.93%, CCOc1ccc(NC(=O)C(C)Sc2nnc(C)n2C)cc1 (stereo not given) -1.33%, CCOc1ccc2[nH]c(C)cc(=O)c2c1 0%, Cc1nc2ccccc2c2oc(C(=O)N3CCC(N4CCCCC4)CC3)cc12 -2.82%, O=C(O)c1ccc2c(c1)C(=O)N(c1ccc(Cl)cn1)C2=O -5.47%, COc1cccc(-c2nc(CS(=O)(=O)CC(=O)NCc3ccc(Cl)cc3)c(C)o2)c1 0.4%, COc1ccc(C(NC(=O)c2ccco2)c2ccc(OC)c(OC)c2)cc1 (stereo not given) -8.11%, CCOC(=O)N1CCC(NC(=O)CN2C(=O)CCSc3ccccc32)CC1 -1.87%
